# High-throughput results (PubChem)
# CHT inh: inhibits the human high affinity choline transporter; B-score at 10 µM; Q9GZV3; actives 0.86% (n = 310,000); CHT-expressing cells, membrane potential dye, choline response; active compounds read low;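 active = B-score over 3 SD under the library average, and starting fluorescence ratio not unusually high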;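 note: choline stimulus applied at its EC90 after an EC20 pre-addition; B-score computed on integrated fluorescence ratio after choline addition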
# EP2 modulator: modulates human prostaglandin E2 receptor EP2 signaling; induction, % at 25 µM; P43116; actives 0.83% (n = 260,000); EP2-expressing cells, cAMP HTRF FRET, PGE2 co-stimulation; AID 940;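 active = compounds whose cAMP rise, as percent of the full-agonist control response, exceeds 60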;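 note: rat C6 glioma line stably carrying human EP2 under a CMV promoter; the protocol text gives 20 µM as final concentration; 100% = response of wells given 1 µM PGE2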
# Target sequence (P43116 whole entry, looked up): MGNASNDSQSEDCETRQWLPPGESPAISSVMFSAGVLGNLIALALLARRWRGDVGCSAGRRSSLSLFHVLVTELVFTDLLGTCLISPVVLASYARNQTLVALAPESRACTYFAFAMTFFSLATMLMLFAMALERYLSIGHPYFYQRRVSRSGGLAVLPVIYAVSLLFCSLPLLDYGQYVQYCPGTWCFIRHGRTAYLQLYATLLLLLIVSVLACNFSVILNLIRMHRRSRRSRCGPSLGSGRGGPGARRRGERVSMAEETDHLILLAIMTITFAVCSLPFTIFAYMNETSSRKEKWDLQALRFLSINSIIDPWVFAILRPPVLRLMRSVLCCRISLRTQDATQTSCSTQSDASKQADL
# CHT allo act: human CHT allosteric activation; Q9GZV3; actives 0.49% (n = 310,000); B-score at 10 µM; AID 488977; CHT-expressing cells, membrane potential dye, choline EC20; active compounds read high; LV-AA mutant CHT in HEK293 cells;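 active = initial fluorescence not abnormally high and integrated response B-score, plate-corrected, over 3 SD above library mean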
# EP2 antag: inhibitors of human EP2 prostaglandin E2 receptor; P43116; C6 glioma cells expressing human EP2, cAMP TR-FRET; cells stimulated with saturating PGE2; inhibition, % at 25 µM; actives 0.52% (n = 260,000);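 active = percent inhibition above 40 after rounding to a whole number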;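 note: rat C6 glioma host cells with rolipram phosphodiesterase inhibitor present; the protocol text gives 20 µM as final concentration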
# CHT activ conf: human CHT activation, confirmatory screen. actives 91% (n = 2,500). shares compounds with CHT allo act. AID 504833. activation, % at 10 µM. CHT-expressing cells, membrane potential dye fluorescence (FDSS); % of choline EC20–EC90 response window; HEK293 expressing CHT LV-AA mutant; choline added at its EC20;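 active = primary screen active, with duplicate mean activation above negative control mean plus 3 SD, cut at about 11% in these data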
# HEK293 MP dye: CHT activator counter-screen hit in parental HEK293 cells. ratio readout change at 10 µM, hits read low. membrane potential dye fluorescence (FDSS); measured after EC20 choline addition. shares compounds with CHT allo act. actives 62% (n = 2,500);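 active = duplicate-averaged ratio beyond 3 SD from buffer wells, up or down, though filed actives are nearly all decreases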
# * hit, by the source's call; i = inactive; x = not tested or not shown. Shown are actives, neighbours in structure and some others; about 2% of the full set was active somewhere.
SMILES,CHT inh,EP2 modulator,CHT allo act,EP2 antag,CHT activ conf,HEK293 MP dye
COc1cccc(N2CCN(C(=O)c3ccc(CS(=O)c4ccccc4Cl)o3)CC2)c1 (stereo unspecified),i,x,i,x,50*,i
CCOc1ccc2ncc(S(=O)(=O)c3ccccc3)c(N3CCC4(CC3)OCCO4)c2c1,i,56,i,5,x,x
COC(=O)[C@@H]1CN(C(=O)c2cscn2)C[C@H]1c1ccc(OC)cc1,x,-21,x,x,x,x
CCOc1ccc2nc(SCC(=O)Nc3cc(C)cc(C)c3)c(C#N)cc2c1,x,25,x,19,x,x
CCN(CC)CCNC(=O)c1cc2c(-c3ccc(Cl)cc3)nn(C)c2s1,i,-22,9.9*,24,33*,-21*
Cc1c2cccn2cc[n+]1C,i,-1,6.6*,18,58*,-53*
COc1cc(OC)c2nc(C)c3c(c2c1)N(c1ccc(O)cc1)CC3,i,-2,6.4*,x,34*,-42*
CC1(C)Cc2c(sc3c2C2=NCCN2C=N3)CS1,i,23,9.5*,22,34*,-62*
Cc1nnc(C)n1/N=C/c1cc2ccccc2nc1Cl,i,-26,8.6*,6,51*,-55*
N=c1c2c(n(Cc3cccc(Cl)c3)c3c1CCC3)CCCC2,i,-15,8.8*,0,66*,-41*
Cc1cc(NCCNC2=CC(=O)CCC2)nc2ccccc12,i,13,i,6,48*,-47*
O=C(NC1(c2ccc(Cl)cc2)CCC1)c1cccc(-n2cnnc2)c1,x,-43,x,8,x,x
O=C(CN1CCN(c2ccccc2)CC1)Nc1ccc2c(c1)OCO2,x,-64,x,7,x,x
CCCN1C(=O)c2ccc(C(=O)Nc3cc(C)on3)cc2C1=O,i,5,i,10,21*,-27*
Cc1cc(C)n2nc(C(=O)Nc3ccc(S(=O)(=O)N(C)C)cc3)nc2n1,i,-33,8.2*,7,60*,-56*
Cc1cc(C[n+]2ccsc2N)c2ncccc2c1,i,8,i,3,43*,-52*
Cc1ccc2cc(CN(CCN3CCOCC3)C(=O)Nc3cccc(Cl)c3)c(=O)[nH]c2c1C,x,-24,x,9,x,x
CC(C)(C)C1=NN(CC(=O)NCc2cccs2)C(=O)c2cc3sccc3n2C1,x,-18,x,x,x,x
Cc1c(C(=O)N2CCN(Cc3ccccc3F)C[C@@H]2C(C)C)cnn1C,x,-15,x,x,x,x
Cc1n[nH]c(C)c1CNC(=O)C1CCN(Cc2ccccc2Cl)CC1,x,-33,x,9,x,x
CCCn1c(=O)c(C(=O)NCCc2ccccc2)c(O)c2ccccc21,i,x,i,x,x,x
COCCn1c(=N)c(C#N)cc2c(=O)n3cc(C)ccc3nc21,x,12,x,12,x,x
Cc1cc(NCCc2ccccn2)n2nc(C)c(-c3ccc(F)cc3)c2n1,x,-37,x,13,x,x
Cc1nnc(Nc2ccc(C(=O)NCCO)cc2)c2ccccc12,i,-4,i,8,x,x
C=CC[n+]1c(-c2ccc(OC)c(OC)c2)csc1NNC(=O)Nc1ccccc1,i,-29,i,4,8,i
SMILES,CHT inh,EP2 modulator,CHT allo act,EP2 antag,CHT activ conf,HEK293 MP dye
O=C(c1cc(COc2ccc(F)cc2Cl)on1)N1CCCCCC1,i,x,i,x,x,x
NC(=O)c1c(NC(=O)C2CC=CCC2C(=O)O)sc2c1CCCCC2 (stereo unspecified),i,x,i,x,x,x
Cc1cccn2c(=O)c3cc(C(=O)NC4CCS(=O)(=O)C4)sc3nc12 (stereo unspecified),i,12,6.4*,x,51*,-43*
CCc1ccc(C(=O)NCC2COc3ccccc3O2)o1 (stereo unspecified),i,-54,i,11,x,x
CCCCN(CCCC)CP(=O)(c1ccccc1)c1ccccc1,i,60,8.9*,9,31*,i
CC1CCCc2sc3ncn(N)c(=N)c3c21 (stereo unspecified),i,-26,7.1*,19,52*,-50*
Cc1[nH]c2ccc3ncccc3c2c1C,i,-32,6.8*,11,30*,-65*
C=CCn1c(=O)c(C(=O)NCc2ccc(Cl)cc2)c(O)c2ccccc21,i,x,i,x,x,x
c1cc2c3c(cccc3c1)C(N1CCCCCC1)=N2,i,-13,i,x,50*,-57*
CCOc1ccc(-n2c(-c3ccc(OC)cc3)c[n+]3c2CCCCC3)cc1,i,-3,6.4*,9,41*,i
COCCNC(=O)Cn1nc2c3ccccc3nc(C(C)C)n2c1=O,x,4,x,x,x,x
COCCNC(=O)/C(C#N)=C/c1c(N2CCCCCC2)nc2c(C)cccn2c1=O,i,x,i,x,x,x
CCN1CCN(Cc2cc(=O)oc3ccc(C)cc23)CC1,i,7,i,5,44*,-46*
CN(c1ccc(OCc2nnc(-c3ccccc3)o2)cc1)S(=O)(=O)c1ccccc1,i,-17,i,12,27*,i
COc1ccc2[nH]c(=O)c(C(c3nnnn3Cc3ccc(F)cc3)N3CCC(O)CC3)cc2c1 (stereo unspecified),x,13,x,12,x,x
C/C=C\C1=C(C(=O)O)N2C(=O)C(NC(=O)C(N)c3ccc(O)cc3)C2SC1 (stereo unspecified),x,24,x,11,x,x
COCCCNC(=O)/C(C#N)=C/c1c(N2CCN(C)CC2)nc2c(C)cccn2c1=O,i,x,6.9*,x,52*,-56*
C=CCn1c(SCC(=O)Nc2ccc(OC)cc2)nc2c([nH]c3ccccc32)c1=O,i,x,i,x,x,x
Cc1cc(NCCCN2CCOCC2)n2nc(C)c(-c3ccccc3)c2n1,i,-18,9.7*,12,45*,-57*
CCOC(=O)/C(C#N)=C/c1c(N2CCN(C)CC2)nc2c(C)cccn2c1=O,i,x,i,x,46*,-48*
O=P(c1ccccc1)(c1ccccc1)C(c1ccccn1)P(=O)(c1ccccc1)c1ccccc1,i,10,8.5*,2,34*,i
CCOC(=O)c1c(CSc2ccsc2)n(C)c2cc(Br)c(O)c(CN(C)C)c12,i,-1,6.8*,11,40*,i
CCOc1ccc(N2CC(C(=O)Nc3ccc(Cl)cc3)CC2=O)cc1 (stereo unspecified),x,0,x,8,x,x
Cc1c(CCOC(=O)CC23CC4CC(CC(C4)C2)C3)sc[n+]1CC(=O)c1ccc(Br)cc1,i,-26,i,x,28*,-25*
C=CCn1c(SCC(N)=O)nnc1-c1ccccc1O,i,4,i,10,x,x
Cc1ccc2cc(CN(CCO)C(c3nnnn3C(C)(C)C)C(C)C)c(=O)[nH]c2c1 (stereo unspecified),x,-6,x,9,x,x
Nc1ncnc2nn([C@H]3O[C@@H](CO)[C@H](O)[C@H]3O)nc12,x,-15,x,6,x,x
CCOc1ccc(NC(=O)CSc2nnc(-c3ccc(OC)cc3)n2CC)cc1,x,21,x,2,x,x
